Results reported in PubChem BioAssay AID624330 (Southern Research Specialized Biocontainment Screening …, 2012).
Values joined by “and” are separate entries in the source; they are usually repeats but may differ in a detail not shown here. Identical values can stand only once. About 2,100 (0.62%) of roughly 340,000 compounds were called active.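 How the source made its calls: active means first-screen hits whose inhibition reached a set limit at any dose in the follow-up dose series; inconclusive means inhibition above the set first-screen limit but never retested; inactive means the rest.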 Only a sample is shown. Potency and affinity values are given separately.

target: Rac GTPase-activating protein 1 (Homo sapiens) (UniProt Q9H0H5); assay: blockers of MgcRacGAP-driven Rac1 GTP hydrolysis – biochemical, ADP Hunter fluorescence, primary and confirmatory, confirmation (AID 624330); details: MgcRacGAP-stimulated Rac1 GTP hydrolysis, at 30 µM, active compounds read high, GST-tagged Rac1 F28L mutant substrate;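 further: fluorescence reports GDP produced by GAP-driven GTP hydrolysis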
Sequence (Q9H0H5 whole entry, looked up): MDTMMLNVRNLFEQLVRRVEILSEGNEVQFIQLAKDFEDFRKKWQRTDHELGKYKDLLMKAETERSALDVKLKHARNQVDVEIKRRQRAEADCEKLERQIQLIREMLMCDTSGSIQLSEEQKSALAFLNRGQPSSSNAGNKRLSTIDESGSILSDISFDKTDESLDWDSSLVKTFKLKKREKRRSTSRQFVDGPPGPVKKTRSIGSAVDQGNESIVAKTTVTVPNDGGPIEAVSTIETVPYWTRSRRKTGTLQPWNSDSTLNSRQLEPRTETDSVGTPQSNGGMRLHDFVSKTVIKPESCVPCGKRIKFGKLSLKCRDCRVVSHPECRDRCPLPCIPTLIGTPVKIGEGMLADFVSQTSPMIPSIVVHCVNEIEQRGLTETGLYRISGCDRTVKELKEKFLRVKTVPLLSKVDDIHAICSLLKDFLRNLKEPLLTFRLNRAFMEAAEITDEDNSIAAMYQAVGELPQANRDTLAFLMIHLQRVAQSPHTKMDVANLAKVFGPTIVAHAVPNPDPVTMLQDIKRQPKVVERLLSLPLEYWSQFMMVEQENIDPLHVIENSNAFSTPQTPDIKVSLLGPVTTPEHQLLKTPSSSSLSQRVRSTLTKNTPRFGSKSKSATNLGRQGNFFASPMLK

inhibition, inactive:
CCOC(=O)C1=CN(Cc2cccc(-c3ccc(F)cc3)c2)S(=O)(=O)N(C)C1C (stereo not drawn) 8.9%
Cc1cc(C)nc(Nc2ccc(Cl)cc2C)n1 4.71%
Cc1nc2sc(C(c3cccs3)N3CCC4(CC3)OCCO4)c(O)n2n1 (stereo not drawn) 1.65%
Cc1cc(C)c2ccc(=O)n(CC(=O)N/N=C/c3ccccc3Cl)c2n1 5.91%
COc1cc2[nH]c3ccccc3c2cc1C -5.8%
Cc1ccc(C)c2c1[nH]c1ccccc12 10.6%
Cc1ccc(C(C)C)c(OC/C(O)=C(\C#N)c2nc3ccccc3[nH]2)c1 6.88%
CC1(C)C(c2ccccc2)=[N+]([O-])C2(CCCCC2=O)N1O (stereo not drawn) 1.13%
CCOC(=O)C1CCN(S(=O)(=O)CCNC(=O)c2ccc(F)cc2)CC1 6.46%
Oc1ccc(N=Nc2ccc(Br)cc2)c(O)c1 12.2%
O=S(=O)(O)c1cccc2c(N=Nc3ccc(O)c4ncccc34)cccc12 18.4%
O=[N+]([O-])c1ccc(N=Nc2ccc(O)cc2O)cc1 7.64%
O=S(=O)(O)c1cc(O)ccc1O 4.04%
O=C(Cc1ccc(F)cc1)NC(Cc1c[nH]c2ccccc12)C(=O)O (stereo not drawn) -3.39%
Cc1c(Cl)cnc(NC(=O)CSc2nnnn2C)c1Cl 3.41%
CN(C)CCCN1c2ccccc2Sc2ccc(Cl)cc21 22% and 17.9%
OCCN1CCN(CCCN2c3ccccc3Sc3ccc(Cl)cc32)CC1 31.9%
CC(=O)c1ccc2c(c1)N(CCCN(C)C)c1ccccc1S2 12.4%
CN1CCN(CCCN2c3ccccc3Sc3ccc(C(F)(F)F)cc32)CC1 7.89% and 12.7% and 6.18%
CNc1ccc(/C=C/C(=O)c2cccc3ccccc23)cc1[N+](=O)[O-] 1.28%
CCN(C(=O)COC(=O)/C=C/c1c(C)nn(-c2ccccc2)c1C)C1CCS(=O)(=O)C1 (stereo not drawn) 5.67%
CC(=O)c1ccc(NC(=O)CN2CCN(c3ccccc3)CC2)cc1 5.48%
COc1ccc2[nH]c3c(=O)n(Cc4ccc(C(=O)N5CCCC5)cc4)c(=S)[nH]c3c2c1 4.08%
COc1ccc2[nH]c3c(=O)n(Cc4ccc(C(=O)N5CCCCCC5)cc4)c(=S)[nH]c3c2c1 6.08%
COc1ccc2[nH]c3c(=O)n(CCCCC(=O)N4CCCC4)c(=S)[nH]c3c2c1 23.1%
CC[C@H](C)NC(=O)CCCCCn1c(=S)[nH]c2c([nH]c3ccc(OC)cc32)c1=O 3.32%
CC(C)(CO)CNC(=O)CCc1nnc(-c2ccc(-c3ccccc3)cc2)o1 9.2%
CC(OC(=O)c1ccc(-c2ccc(O)cc2)cc1)C(=O)NC1CCCCC1C (stereo not drawn) 8.27%
CC(C)CN1CCC(Oc2cccc(C(=O)NCCc3ccccc3)c2)CC1 11.2%
CC(=O)c1sc(NC(=O)c2cccc(N3C(=O)CCC3=O)c2)nc1-c1ccccc1 2.55%
C[C@@H]1CN([C@@H](C)CO)C(=O)CCCn2nncc2CO[C@H]1CN(C)S(=O)(=O)c1ccc2c(c1)OCCCO2 7.05%
Cc1ccc([C@@H]2C[C@H]3[C@@H](CN2S(=O)(=O)c2ccc(Cl)cc2)C(=O)C[C@@H](c2ccccc2)N3S(=O)(=O)c2ccc(C)cc2)cc1 17.6%
Cc1ccc(C2/C=C\CC(NC(=O)OCC3c4ccccc4-c4ccccc43)CC(=O)N2Cc2ccccc2)cc1 (stereo not drawn) 7.21%
CCCC1=[N+](CC(C)=O)CCn2c(C)ccc21 -4.62%
Cc1c(-c2ccccc2)cn2c1-c1ccc(C)n1CC2 5.62%
COc1cc2c(cc1NC(=O)CSc1nc3cc(Cl)ccc3s1)oc1ccccc12 5.98%
CCc1ccc(-c2nn(Cc3ccccc3)cc2C(=O)NCC2CCCO2)cc1 (stereo not drawn) 0.77%
CC(=O)Nc1ccc(/C=N/NC(=O)c2cc(-c3ccco3)nc3ccccc23)cc1 6.26%
O=C(N/N=C/c1cccc(F)c1)c1cc(-c2ccco2)nc2ccccc12 7.31%
CSc1nc(C)c(C(=O)C[n+]2ccccc2)cc1C#N 5.97%
FC(F)(F)c1cccc(N2CCN(Cc3ccoc3)CC2)c1 9.97%
COc1ccc(-n2c(=S)[nH]c3cc(C(=O)O)ccc3c2=O)cc1 1.88%
COc1cc(S(N)(=O)=O)c(OC)cc1N 7.46%
COc1ccc(OC)c(N)c1 18.5%
Cc1cc(N=Nc2c(O)c3ccccc3[nH]c2=O)ccc1N=Nc1ccc(C(=O)N(C)C)cc1 6.51%
COc1ccc(N=Nc2ccc(N)nc2N)cc1 18.6%
Cc1ccc(N=Nc2ccc(N)cc2C)c(S(N)(=O)=O)c1 13.8%
COc1ccc(C(=O)c2ccc(OC)c(N)c2)cc1N 4.59%
CCCNS(=O)(=O)c1ccc(CCC(=O)NCCc2ccc(OC)c(OC)c2)cc1 1.4%
NC(N)=NC1=NC(=O)/C(=C/c2ccccc2-n2cccn2)S1 10.9%
CC1(C)CC(=O)C(C=Nc2ccc(NC3=C(C#N)C(=O)CC(C)(C)C3)cc2)=C(O)C1 7.44%
CC(/C=N/O)Cc1ccc2c(c1)OCO2 (stereo not drawn) 2.11%
COc1ccc(C2C(C(=O)NCc3ccco3)c3ccccc3C(=O)N2C)cc1 (stereo not drawn) 0.04%
CC1=C(C(=O)N(C)C)CC(CC(=O)NC2CCCC2)C(=O)N1CCC1=CCCCC1 (stereo not drawn) 14.5%
O=C(CNC(=O)c1ccccc1Br)N/N=C/c1cccs1 0.32%
CCn1c2ccccc2c2cc(CNCCCN3CCOCC3)ccc21 20.3%
CCCC(=O)Nc1ccc2c(c1)c1ccccc1n2CC 10.5%
CCn1c2ccccc2c2cc(NC(C)=O)ccc21 6.13%
COc1ccc(CNCc2ccc3ccccc3c2)c(OC)c1 28.9%
CCn1c2ccccc2c2cc(NC(=O)CC(C)=O)ccc21 8.51%
CCn1c2ccccc2c(=O)c2ccccc21 5.08%
CCn1c2ccccc2c2cc(CC(N)=O)ccc21 8.07%
COc1cccc(CNCc2ccc(OC)cc2OC)c1 22.9%
